CYP2C9 act: human CYP2C9 activators, primary screen, biochemical, luminescence; Cytochrome P450 2C9 (Homo sapiens), P11712; AID 1024, 2008; 96,000 tested, 1.4% active; activation factor at 5 µM; recombinant CYP2C9, luciferin-H conversion; active compounds read high; factor 1 = untreated enzyme, 0 = blocked;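 active means activation factor of 2 or more for CYP2C9 at a 5 µM dose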;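 further: 0 = sulfaphenazole-blocked wells and 1 = vehicle-only wells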
Target sequence (P11712 whole entry, looked up): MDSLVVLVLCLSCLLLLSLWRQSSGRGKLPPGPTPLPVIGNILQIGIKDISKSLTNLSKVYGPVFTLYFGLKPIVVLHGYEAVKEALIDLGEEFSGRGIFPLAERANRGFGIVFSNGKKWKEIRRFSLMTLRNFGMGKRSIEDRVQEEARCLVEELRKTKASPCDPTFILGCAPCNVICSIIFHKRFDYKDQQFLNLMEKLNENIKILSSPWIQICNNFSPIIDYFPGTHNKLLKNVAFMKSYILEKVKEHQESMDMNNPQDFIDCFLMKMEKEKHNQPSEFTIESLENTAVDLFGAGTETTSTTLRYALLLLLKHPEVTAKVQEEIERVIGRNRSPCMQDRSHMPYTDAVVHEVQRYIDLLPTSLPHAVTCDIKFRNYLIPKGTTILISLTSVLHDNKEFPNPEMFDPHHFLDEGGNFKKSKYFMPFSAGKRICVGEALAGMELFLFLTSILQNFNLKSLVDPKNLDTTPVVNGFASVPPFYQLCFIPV
CYP2C9 inhib: blockers of cytochrome P450 2C9 activity – biochemical, luminescence, ADME assay, primary screen. 96,000 tested, 20% active. AID 777, 2007. CYP2C9 Supersomes, luciferin-H conversion. inhibition, % at 5 µM. P11712;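 active means blocking of liver enzyme CYP2C9 beyond about 50% at 5 µM, limit read from the data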
CYP2C19 inh: blockers of cytochrome P450 2C19 activity – biochemical, luminescence, ADME assay, primary screen; P33261; CYP2C19 Supersomes, luciferin-H EGE luminescence, 30 min; inhibition, % at 5 µM; 96,000 tested, 21% active;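 active means CYP2C19 inhibition above a set limit at 5 µM in the primary screen, cut at about 50% in these data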;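 further: plate controls were negative control wells for no effect and 2.5 mM tranylcypromine positive control for full effect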
CYP2C19 act: human CYP2C19 activators, primary screen, biochemical, luminescence; Cytochrome P450 2C19 (Homo sapiens), P33261; recombinant CYP2C19, luciferin-H EGE luminescence; active compounds read high; 0 = fully inhibited enzyme, 1 = untreated enzyme; activation factor at 5 µM; 96,000 tested, under 10 active;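 active means activation factor of at least 2 at 5 µM in the primary screen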;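 further: 0 = wells with 2.5 mM tranylcypromine and 1 = vehicle-only wells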
* hit, by the source's call. A selection: hits, their analogues and other compounds. The true share with any hit is near 31%.

SMILES | CYP2C9 act | CYP2C9 inhib | CYP2C19 inh | CYP2C19 act
CCOC(=O)C1CCN(C(=O)CCc2c(C)nc3c(-c4ccc(F)cc4)c(C)nn3c2C)CC1 | 0.9 | 12 | 9 | 0.9
OCCOCCOCCn1c2ccccc2c2ccccc21 | 0.7 | 29 | 82* | 0.2
NC(=O)CSc1nnc(C2CC2)n1-c1ccccc1 | 1 | 1 | -9 | 1.1
O=C(NCc1cccnc1)c1ccc(Cl)c(Cl)c1 | 0.9 | 11 | 75* | 0.3
CCOC(=O)c1cnc(SCC(=O)Nc2cc(OC)ccc2OC)nc1N | 0.6 | 38 | 17 | 0.8
CCOc1ccc(C2c3cc(OC)c(OC)cc3CC(=O)N2c2ccc(OC)cc2)cc1 (configuration not stated) | 0.6 | 35 | 27 | 0.7
Cc1cc(C(=O)OCC(=O)NCCCN2CCCC2=O)c2ccccc2n1 | 1 | -4 | 0 | 1
CCN(CC)c1ccc(C2C(C(=O)OCCOC)=C(C)NC3=C2C(=O)CC(C)(C)C3)cc1 (configuration not stated) | 0.8 | 19 | 30 | 0.7
CCOc1ccc(S(=O)(=O)NCCCN2CCOCC2)cc1 | 1.2 | -24 | 1 | 1
CCCn1c(C)cc(=O)c2cc(NC(=O)c3cnccn3)ccc21 | 1.1 | -9 | 0 | 1
CCn1c(Cc2cccs2)nnc1SCC(=O)Nc1ccc(OC)c(OC)c1 | 1.2 | -25 | -23 | 1.2
CO/N=C(/CS(=O)c1ccc(Br)cc1)c1ccc(OC)cc1 (configuration not stated) | 0.1 | 88* | 100* | 0
CCC(C)(C)n1nnnc1C(c1ccc(C)cc1)N1CCSCC1 (configuration not stated) | 0.8 | 19 | 7 | 0.9
Cc1csc(NC(=O)C2CCN(C(=O)CSc3nnc(C)n3Cc3ccccc3)CC2)n1 | 0.6 | 43 | 36 | 0.6
Nc1c(C(=O)NC2CCCCC2)c2nc3ccccc3nc2n1/N=C/c1ccco1 | 0.7 | 34 | 1 | 1
COc1ccc(CC(=O)Nc2ccc(-c3cn4ccc(C)cc4n3)cc2)cc1 | 0.6 | 41 | 67* | 0.3
COC(=O)c1[nH]c2ccc(C)cc2c1NC(=O)CN1CCN(c2ccccc2)CC1 | 0.2 | 75* | 90* | 0.1
O=C(c1ccccc1)c1cc2ccc(O)cc2oc1=O | 0.2 | 80* | 93* | 0.1
Cc1cccc(C)c1OCCCCc1c(C)n[nH]c1C | 0.3 | 70* | 60* | 0.4
CC(=O)C1=C(N2CCCCC2)CCC1=O | 1.1 | -12 | 3 | 1
Fc1ccc(-c2nnn(Cc3nc4ccccc4s3)n2)cc1 | 0.7 | 33 | 89* | 0.1
COc1ccccc1NC(=O)c1sc2ncn(Cc3cccc(C)c3)c(=O)c2c1C | 1.2 | -20 | 8 | 0.9
O=C(Nc1ccc(-c2nnco2)cc1)c1ccccc1 | 0.2 | 77* | 83* | 0.2
CCOc1ccc(C2c3c(oc4ccccc4c3=O)C(=O)N2c2ccc(C)cn2)cc1OC (configuration not stated) | 0.2 | 82* | 12 | 0.9
CC1(C)CC(=O)C2=C(C1)OC(N)=C(C#N)C2Cc1ccccc1 (configuration not stated) | 0.2 | 79* | 98* | 0
SMILES | CYP2C9 act | CYP2C9 inhib | CYP2C19 inh | CYP2C19 act
CCOc1cc(/C=N/n2cnnc2)cc(Br)c1O | 0.9 | 15 | 0 | 1
Cc1noc(/C=C/N(C)C)c1S(=O)(=O)N(C)CC(=O)NC1CCCCC1 | 0.4 | 62* | 39 | 0.6
O=C(Nc1nc2c(c(=O)[nH]1)CCCC2)C1CC1 | 1 | 0 | -17 | 1.2
N#Cc1ccc(CSc2nnc(-c3ccccc3)n2Cc2ccco2)cc1 | 0.6 | 42 | 12 | 0.9
c1ccc(CCN2CCN(c3ncnc4c3cnn4-c3ccccc3)CC2)cc1 | 0.2 | 78* | 79* | 0.2
Nc1nc(N2CCCCC2)nc(N2CCCCC2)n1 | 0.8 | 19 | 28 | 0.7
CCOc1ccccc1NC(=O)Cn1nnc(-c2ccc(OCC)c(OCC)c2)n1 | 0.2 | 85* | 89* | 0.1
CC(C)N(Cc1nc(-c2ccc(Cl)cc2)no1)C(=O)c1cccs1 | 0.1 | 89* | 78* | 0.2
COC(=O)c1ccc(CSc2nc(C)nc3sc(C)c(C)c23)o1 | 1 | 4 | 32 | 0.7
Cc1nn(C)cc1C(=O)Nc1cc(Oc2ccc(Cl)cc2)cc([N+](=O)[O-])c1 | 0.5 | 52* | -15 | 1.2
CCOc1ccc(C(=O)/C=C/c2ccccc2C(F)(F)F)cc1 | 1.3 | -27 | 16 | 0.8
COCCn1nnnc1C(c1cc2cc(OC)ccc2[nH]c1=O)N1CCC(Cc2ccccc2)CC1 (configuration not stated) | 0.7 | 28 | 25 | 0.8
N#Cc1cn(Cc2ccccc2)c2ccccc12 | 0.2 | 84* | 91* | 0.1
C=CCOc1c(CNc2nccs2)cccc1OCC | 0.3 | 72* | 98* | 0
CCOC(=O)c1cccc(NC(=O)C2CCN(S(=O)(=O)c3cccs3)CC2)c1 | 0.2 | 84* | 88* | 0.1
OCc1nc2ccccc2n1CC(O)Cn1ccc2ccccc21 (configuration not stated) | 0.2 | 84* | 90* | 0.1
COCc1cc(C)nc(NC2CCCCC2)c1C#N | 1 | 4 | -4 | 1
Cn1cc(SCC(=O)Nc2nc3ccccc3s2)c2ccccc21 | 1.3 | -29 | -20 | 1.2
Cc1cccc(OCCNc2nc3c(c(=O)n(C)c(=O)n3C)n2C)c1 | 0.7 | 29 | 17 | 0.8
COc1cc(S(=O)(=O)N2CCCCCC2)ccc1Cl | 2.4* | -139 | 98* | 0
COc1ccc(S(=O)(=O)N(CC(=O)NCC2CCCO2)c2ccc(F)cc2)cc1OC (configuration not stated) | 0.7 | 28 | 53* | 0.5
Cc1ccccc1NC(=O)CSc1nnc(-c2ccoc2C)n1CCc1ccccc1 | 0.7 | 26 | 40 | 0.6
COc1ccc(C2C(C(=O)Nc3ccc4c(c3)OCCO4)c3ccccc3C(=O)N2C)cc1 (configuration not stated) | 0.8 | 23 | 29 | 0.7
CC1(C)Cc2nc3nc(SCC(=O)NCCc4ccccc4)n(-c4ccccc4)c(=O)c3cc2CO1 | 0.9 | 7 | -8 | 1.1
COc1ccccc1N1CCN(C(=O)C(Cc2ccccc2)NC(=O)C2CCCCC2)CC1 (configuration not stated) | 0.1 | 87* | 99* | 0
Cc1c(-c2ccccc2)sc(N)c1C(=O)N1CCOCC1 | 0.1 | 86* | 88* | 0.1
CCCCOc1ccc(S(=O)(=O)n2c(C)nc3ccccc32)cc1 | 0.3 | 67* | 39 | 0.6

From PubChem BioAssay
